Here are results for eight compounds from PubChem BioAssay (EPA / NIEHS).

Read-out in experiment [1]: xenobiotic metabolism (CYP1A1), CYP1A1 (gene 1543)
Kind of experiment: CLD_CYP1A1_6hr: CellzDirect (CLD) Gene Expression Assay for xenobiotic metabolism (CYP1A1) at 6 hours (AID 2283661).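 For AC50: potency for transcript induction above DMSO vehicle baseline.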 The procedure, abridged: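 Primary human hepatocytes from two donors, compound versus 0.2% DMSO vehicle. CYP1A1 mRNA measured 6 h after dosing by quantitative nuclease protection assay with chemiluminescent read-out; induction fitted relative to DMSO, cytotoxicity flagged by microscopy.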

Experiment [2] concerns Thyroperoxidase (TPO), gene 54314. Kind of experiment: CCTE_Simmons_AUR_rTPO: CCTE's Amplex UltraRed Assay for Thyroperoxidase (TPO) Inhibition, Simmons Lab (AID 2283662).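 For AC50: potency for loss of signal meaning inhibition of peroxidase activity.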 A digest of the protocol: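 Rat thyroid microsomal TPO + 25 uM AUR in 200 mM K phosphate; cpd 5 nM–87.5 uM [final], 8 conc, 0.5% DMSO; 300 uM H2O2 starts rxn; 37C dark 30 min; endpoint FI 544/590 nm; n=3.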

The nature of experiment [3]: Tanguay_ZF_120hpf_TR_legacy: (Legacy) Oregon State University Tanguay Lab 120 Hour Post-fertilization zebrafish Assay for Touch Response (AID 2283667). The procedure, abridged:
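Tropical 5D wild-type zebrafish embryos statically exposed to 120 hpf at 28°C, sealed and dark-covered, 0.64% DMSO final; touch response scored as present/absent by brightfield microscopy at 120 hpf. Trimethyltin chloride 5 uM positive control; dead embryos not scored.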

Experiment [4] is described as follows: CLD_ACTIN_24hr: CellzDirect (CLD) Gene Expression Assay for Baseline Control (Actin) at 24 hours (AID 2283670). A digest of the protocol:
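Primary human hepatocytes dosed over multiple concentrations with 0.2% DMSO vehicle; actin mRNA measured at 24 h by qNPA chemiluminescence. Background control endpoint, fitted as gain of signal versus DMSO.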

Read-out in experiment [5]: glucuronosyltransferase (UGT1A1), UGT1A1 (gene 54658)
The experiment can be described thus: CLD_UGT1A1_6hr: CellzDirect (CLD) Gene Expression Assay for glucuronosyltransferase (UGT1A1) at 6 hours (AID 2283672). A digest of the protocol:
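Primary human hepatocytes from two donor preparations, dosed with fresh solutions in 0.2% DMSO, harvested at 6 h. UGT1A1 mRNA measured by qNPA chemiluminescence; induction fitted upward versus DMSO.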

Experiment [6] is described as follows: CLD_ACTIN_6hr: CellzDirect (CLD) Gene Expression Assay for Baseline Control (Actin) at 6 hours (AID 2283676).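 Note: active means increased actin mRNA relative to DMSO vehicle.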 The procedure, abridged:
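Primary human hepatocytes dosed with fresh chemical solutions (vehicle 0.2% DMSO), harvested at 6 h. Actin mRNA quantified by quantitative nuclease protection assay with chemiluminescent read-out, as background control relative to DMSO.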

Experiment [7] is described as follows: CCTE_Padilla_ZF_144hpf_TERATOSCORE: (Legacy) CCTE's 144 Hour Post-fertilization zebrafish Assay Teratoscore, Padilla Lab (AID 2283679; active = hit-call score of the fitted dose curve at least 0.9, where 1 is the maximum; inactive = score below 0.9;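 for AC50: zebrafish embryos with chorions exposed by immersion from 6-8 hpf to 5 dpf with daily renewal; teratogenicity score from eye scoring of death hatching and malformations at 144 hpf; higher score means more developmental defects relative to DMSO baseline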). The procedure, abridged: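 Larvae scored by eye at 144 hpf for death, hatching and malformations after a day in clean Hanks'. Before that, daily-renewed exposure at 80 uM (0.4% DMSO, 26C) from roughly 6-8 hpf through 5 dpf, 4 embryos per chemical.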

Read-out in experiment [8]: Cytochrome P450 2B6 (Homo sapiens) (UniProt P20813)
Kind of experiment: CLD_CYP2B6_24hr: CellzDirect (CLD) Gene Expression Assay for xenobiotic metabolism (CYP2B6) at 24 hours (AID 2283686). A digest of the protocol:
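Primary human hepatocytes dosed daily for two days with fresh solutions, harvested at 24 hours; mRNA induction quantified by qNPA chemiluminescence, gain of signal vs 0.2% DMSO vehicle. Cytotoxicity annotated from phase-contrast morphology.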

Read-out in experiment [9]: Cytochrome P450 2C9 (Homo sapiens) (UniProt P11712)
Kind of experiment: CLD_CYP2C9_24hr: CellzDirect (CLD) Gene Expression Assay for xenobiotic metabolism (CYP2C9) at 24 hours (AID 2283688). The procedure, abridged: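 Primary human hepatocytes from two donor preparations, dosed daily for two days at multiple concentrations; vehicle 0.2% DMSO. CYP2C9 mRNA induction at 24 h measured by qNPA chemiluminescence relative to DMSO; cytotoxicity annotated from morphology.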

Read-out in experiment [10]: Cytochrome P450 3A4 (Homo sapiens) (UniProt P08684)
Kind of experiment: CLD_CYP3A4_24hr: CellzDirect (CLD) Gene Expression Assay for xenobiotic metabolism (CYP3A4) at 24 hours (AID 2283689). The procedure, abridged:
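Primary human hepatocytes from two donors dosed daily with fresh compound for two days, 0.2% DMSO vehicle. CYP3A4 mRNA at 24 hr by qNPA chemiluminescence; gain-of-signal fit versus DMSO, cytotoxicity flagged by morphology.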

Read-out in experiment [11]: HMG-CoA synthase (HMGCS2), HMGCS2 (gene 3158)
Kind of experiment: CLD_HMGCS2_24hr: CellzDirect (CLD) Gene Expression Assay for HMG-CoA synthase (HMGCS2) at 24 hours (AID 2283691). The procedure, abridged:
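Primary human hepatocytes from two donor preparations, dosed daily with fresh solutions; vehicle 0.2% DMSO, 24 h harvest. HMGCS2 mRNA quantified by qNPA with S1 nuclease digestion and chemiluminescence; gain fitted versus DMSO, cytotoxicity annotated by morphology.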

Read-out in experiment [12]: alkyl and aryl transferase (GSTA2), GSTA2 (gene 2939)
The experiment can be described thus: CLD_GSTA2_24hr: CellzDirect (CLD) Gene Expression Assay for alkyl and aryl transferase (GSTA2) at 24 hours (AID 2283693). A digest of the protocol: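 Primary human hepatocytes (two donor preparations) dosed daily for two days with chemicals at multiple concentrations (vehicle 0.2% DMSO); GSTA2 mRNA at 24 h measured by qNPA chemiluminescence, gain-of-signal versus DMSO.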

Read-out in experiment [13]: xenobiotic metabolism (CYP1A2), CYP1A2 (gene 1544)
Kind of experiment: CLD_CYP1A2_6hr: CellzDirect (CLD) Gene Expression Assay for xenobiotic metabolism (CYP1A2) at 6 hours (AID 2283663).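 For AC50: potency is for induction meaning a rise in mRNA above DMSO.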 A digest of the protocol:
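Primary human hepatocytes from two donor preparations, dosed daily with multiple concentrations in 0.2% DMSO and harvested at 6 h. CYP1A2 mRNA induction measured by chemiluminescent qNPA, gain of signal fitted against DMSO; cytotoxicity flagged morphologically.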

Read-out in experiment [14]: organic anion transporter (SLCO1B1), SLCO1B1 (gene 10599)
Kind of experiment: CLD_SLCO1B1_6hr: CellzDirect (CLD) Gene Expression Assay for organic anion transporter (SLCO1B1) at 6 hours (AID 2283668).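 Note: active means mRNA induction above DMSO baseline.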 A digest of the protocol:
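Primary human hepatocytes dosed daily with test chemicals (multiple concentrations) in 0.2% DMSO vehicle; harvested at 6 h. SLCO1B1 mRNA quantified by qNPA chemiluminescence, fitted as gain-of-signal versus DMSO; cytotoxicity from phase-contrast morphology flagged alongside.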

Read-out in experiment [15]: xenobiotic metabolism (CYP1A2), CYP1A2 (gene 1544)
Kind of experiment: CLD_CYP1A2_24hr: CellzDirect (CLD) Gene Expression Assay for xenobiotic metabolism (CYP1A2) at 24 hours (AID 2283683). A digest of the protocol:
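Primary human hepatocytes from two donor preparations dosed daily with multiple concentrations of chemical, 0.2% DMSO vehicle. CYP1A2 mRNA at 24 h quantified by qNPA chemiluminescence; gain of signal analyzed relative to DMSO. Cytotoxicity flagged by phase-contrast morphology.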

Read-out in experiment [16]: ABC Transporter (ABCB1), ABCB1 (gene 5243)
Kind of experiment: CLD_ABCB1_24hr: CellzDirect (CLD) Gene Expression Assay for ABC Transporter (ABCB1) at 24 hours (AID 2283684).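 For AC50: potency for increase in ABCB1 mRNA relative to DMSO vehicle.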 A digest of the protocol:
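Primary human hepatocytes, two donor preparations, dosed daily with fresh solutions; vehicle 0.2% DMSO; harvested at 24 h. ABCB1 mRNA measured by quantitative nuclease protection assay (chemiluminescence); morphology-based cytotoxicity annotated.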

The nature of experiment [17]: CCTE_Simmons_CellTiterGLO_HEK293T: Viability Assessment in CCTE's Assays for Thyroperoxidase (TPO) Inhibition, Simmons Lab (AID 2283665).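 For AC50: cells exposed to compound for 24 h before readout; actives reduce ATP signal below DMSO vehicle meaning cytotoxicity.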 The procedure, abridged:
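HEK293T cells in DMEM with 1% FBS were dosed with 8 concentrations (5 nM–87.5 uM final, 0.5% DMSO) for 24 hr at 37C; ATP content was read by CellTiter-Glo luminescence, loss-of-signal versus DMSO, three biological replicates.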

Read-out in experiment [18]: Cytochrome P450 2B6 (Homo sapiens) (UniProt P20813)
The experiment can be described thus: CLD_CYP2B6_6hr: CellzDirect (CLD) Gene Expression Assay for xenobiotic metabolism (CYP2B6) at 6 hours (AID 2283677).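 Note: actives raise CYP2B6 transcript above DMSO baseline so AC50 marks an inducer.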 A digest of the protocol:
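Primary human hepatocytes dosed with chemicals at multiple concentrations, vehicle 0.2% DMSO; CYP2B6 mRNA induction measured 6 h after dosing by quantitative nuclease protection assay with chemiluminescence, gain of signal fitted relative to DMSO.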

Read-out in experiment [19]: Cytochrome P450 (CYP24A1_1), CYP24A1 (gene 1591)
The experiment can be described thus: LTEA_HepaRG_CYP24A1_1: Life Technologies and Expression Analysis (LTEA) Assay for Cytochrome P450 (CYP24A1_1) using HepaRG (AID 2283671; active = hit-call score of the fitted dose curve at least 0.9, where 1 is the maximum; inactive = score below 0.9). The note with it: mRNA level, 48 h; actives raise or lower the signal. The procedure, abridged:
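Differentiated human HepaRG cells in serum-free induction medium, exposed 48 h in duplicate to eight half-log concentrations from 100 uM top, 0.5% DMSO. Transcript measured by TaqMan qRT-PCR, normalised to ACTB, GAPDH, POLR2A; bidirectional fitting versus DMSO.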

Read-out in experiment [20]: xenobiotic metabolism (CYP1A1), CYP1A1 (gene 1543)
The experiment can be described thus: CLD_CYP1A1_24hr: CellzDirect (CLD) Gene Expression Assay for xenobiotic metabolism (CYP1A1) at 24 hours (AID 2283673).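 Note: CYP1A1 mRNA level by quantitative nuclease protection with chemiluminescence.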 The procedure, abridged:
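Primary human hepatocytes dosed daily with fresh solutions in 0.2% DMSO vehicle. mRNA measured at 24 h by quantitative nuclease protection assay with chemiluminescence; gain-of-signal fit versus DMSO, with morphology-based cytotoxicity flags.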

Structures are written as SMILES. Where “and” joins values, the source holds several entries; their conditions need not be identical. Equal entries are not always repeated. Inconclusive results are not listed. More than one record can exist for a structure, and the calls need not agree. Calls of active or inactive are those of the source. Rule for the calls, unless noted: active = hit-call score of the fitted dose curve at least 0.9, where 1 is the maximum; inconclusive = response in the unintended direction; inactive = score below 0.9.

Sequence of Cytochrome P450 3A4 (Homo sapiens) (P08684 whole entry, looked up): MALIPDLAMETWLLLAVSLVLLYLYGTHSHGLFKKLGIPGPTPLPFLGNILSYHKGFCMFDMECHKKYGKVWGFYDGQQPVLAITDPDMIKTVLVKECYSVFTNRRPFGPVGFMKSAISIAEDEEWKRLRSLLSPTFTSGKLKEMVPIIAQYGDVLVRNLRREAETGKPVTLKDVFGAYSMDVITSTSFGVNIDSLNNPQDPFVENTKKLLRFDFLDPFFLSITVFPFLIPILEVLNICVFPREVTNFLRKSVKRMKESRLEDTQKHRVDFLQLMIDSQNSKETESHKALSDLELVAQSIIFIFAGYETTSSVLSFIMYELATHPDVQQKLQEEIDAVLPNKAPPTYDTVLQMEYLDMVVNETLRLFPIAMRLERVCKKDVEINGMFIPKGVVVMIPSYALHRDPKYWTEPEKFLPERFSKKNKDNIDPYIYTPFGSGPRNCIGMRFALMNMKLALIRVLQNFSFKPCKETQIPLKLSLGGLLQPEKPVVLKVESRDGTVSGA

On to `Oc1ccc(Cl)cc1Cc1ccccc1`, for which the compound was classed as inactive in experiment [1], in experiment [3], in experiment [4], in experiment [5], in [6] and in [8]. The result in experiment [9], in [10], in experiment [11] and in [12] was inactive. Also, the AC50 in [2] was 12.7 µM (active); in [7] it was 5.12 µM (active) and 9.81 µM (active) and 9.21 µM (active).
Turning to `CCN(CC)C(=O)SCc1ccc(Cl)cc1`, the compound was classed as inactive in [1], in experiment [13], in experiment [3], in experiment [14], in experiment [5] and in [6]. Also, the call in experiment [15], in experiment [16] and in [12] was inactive. The figures for the AC50 in [7], in experiment [8] and in experiment [10] were 23.4 µM (active), 3.93 µM (active) and 20 µM (active), respectively.
Turning to `N#CN`, the compound was classed as inactive in experiment [1], in [13], in experiment [17], in [3], in experiment [14] and in [4]. Moreover, the compound was called inactive in experiment [5], in experiment [6], in [7], in experiment [15], in [16] and in experiment [12]. Further, in experiment [2], the AC50 was 2.93 µM (active).
On to `Oc1cc(Cl)ccc1Oc1ccc(Cl)cc1Cl`, for which the compound was classed as inactive in experiment [1], in [2], in [3], in experiment [14], in [4] and in experiment [15]. The compound was classed as inactive in [16], in experiment [8], in [11] and in [12]. The AC50 in experiment [2] was 36.3 µM (active) and 21.6 µM (active) and 43.6 µM (active); in experiment [17], 13.1 µM (active) [middle of 4 runs]; in experiment [7], 1.48 µM (active) and 4.99 µM (active) and 1.9 µM (active).
Turning to `O=C(O)COc1ccc(Cl)cc1Cl`, the AC50 in experiment [1] was 0.459 µM (active); in experiment [13] it was 1.89 µM (active); in experiment [11], 22.5 nM (active). Also, the result in [3], in experiment [4], in experiment [5], in [6], in experiment [7] and in [15] was inactive. For the same compound, the compound was called inactive in experiment [16], in [8] and in [12].
Turning to `CC(C)(C)C(O)/C(=C\c1ccc(Cl)cc1Cl)n1cncn1` (stereo not given), the AC50 in experiment [1] was 1.89 µM (active); in experiment [18] it was 733 nM (active); in experiment [7], 8.76 µM (active); in [15], 825 nM (active); in experiment [16], 29.4 µM (active); in [8], 0.621 µM (active). The AC50 in [10] was 0.98 µM (active). Moreover, the call in [13], in [3], in experiment [5], in [6], in [9] and in [12] was inactive.
Regarding `Clc1ccccc1-c1nnc(-c2ccccc2Cl)nn1`, the compound was classed as inactive in experiment [1], in [13], in [5], in experiment [6], in experiment [7] and in experiment [16]. Besides, the outcome in experiment [9] and in experiment [12] was inactive. Besides, the AC50 in [15] was 4380 nM (active); in experiment [8], 0.00929 µM (active); in experiment [10] it was 3.97 µM (active).
In the case of `CCOC1Oc2ccc(OS(C)(=O)=O)cc2C1(C)C` (stereo not given), the AC50 in experiment [1] was 3.97 µM (active); in experiment [18], 2550 nM (active); in [8], 3.12 µM (active); in experiment [10], 20 µM (active). The compound was classed as inactive in experiment [3], in [19], in [5], in experiment [20], in experiment [6] and in [7]. The compound was called inactive in [15], in [16], in experiment [9] and in experiment [12].
